Laboratory results as given in the supplement of paper PMC12669032.
Unmarked numbers belong to inactive results.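 How the source made its calls: active = AUC reduced over 20% with Padj below 0.05 in at least 2 of 3 replicates; inactive = otherwise.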

Key:
Test in all cases: growth AUC relative to DMSO control (median of replicates) (fraction); higher = more growth (less inhibition), active = hit call of the paper
Conditions in all cases: 20 µM; 24 h
Akkermansia muciniphila = tested on: Akkermansia muciniphila
Procedure, shortened: (§1)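 Three biological replicates, each grown on a separate day, were combined as a median for every value. In each, a gut bacterial monoculture in mGAM started at OD600 0.05 and grew anaerobically at 37 °C with 20 µM compound (1% DMSO), with OD600 read hourly over 24 h. Area under the growth curve was normalised against the plate median of solvent-only wells, or against row and column medians on the industrial chemical plate, after the minimum OD was set to 0.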

Bacteroides caccae = tested on: Bacteroides caccae
Procedure, shortened: as §1

Bacteroides clarus = tested on: Bacteroides clarus
Procedure, shortened: as §1

Bacteroides dorei = tested on: Bacteroides dorei
Procedure, shortened: as §1

Bacteroides stercoris = tested on: Bacteroides stercoris
Procedure, shortened: as §1

[1] = tested on: Bacteroides thetaiotaomicron
Procedure, shortened: as §1

Bacteroides uniformis = tested on: Bacteroides uniformis
Procedure, shortened: as §1

[2] = tested on: Bifidobacterium longum subsp. longum
Procedure, shortened: as §1

Clostridium difficile = tested on: Clostridium difficile
Procedure, shortened: as §1

Collinsella aerofaciens = tested on: Collinsella aerofaciens
Procedure, shortened: as §1

Coprococcus comes = tested on: Coprococcus comes
Procedure, shortened: as §1

Escherichia coli ED1a = tested on: Escherichia coli ED1a
Procedure, shortened: as §1

Escherichia coli IAI1 = tested on: Escherichia coli IAI1
Procedure, shortened: as §1

Eubacterium rectale = tested on: Eubacterium rectale
Procedure, shortened: as §1

[3] = tested on: Fusobacterium nucleatum subsp. animalis
Procedure, shortened: as §1

Lactobacillus gasseri = tested on: Lactobacillus gasseri
Procedure, shortened: as §1

Lactobacillus paracasei = tested on: Lactobacillus paracasei
Procedure, shortened: as §1

Odoribacter splanchnicus = tested on: Odoribacter splanchnicus
Procedure, shortened: as §1

[4] = tested on: Parabacteroides distasonis
Procedure, shortened: as §1

Parabacteroides merdae = tested on: Parabacteroides merdae
Procedure, shortened: as §1

Structure (SMILES) | growth AUC (Akkermansia muciniphila) | growth AUC (Bacteroides caccae) | growth AUC (Bacteroides clarus) | growth AUC (Bacteroides dorei) | growth AUC (Bacteroides stercoris) | growth AUC [1] | growth AUC (Bacteroides uniformis) | growth AUC [2] | growth AUC (Clostridium difficile) | growth AUC (Collinsella aerofaciens) | growth AUC (Coprococcus comes) | growth AUC (Escherichia coli ED1a) | growth AUC (Escherichia coli IAI1) | growth AUC (Eubacterium rectale) | growth AUC [3] | growth AUC (Lactobacillus gasseri) | growth AUC (Lactobacillus paracasei) | growth AUC (Odoribacter splanchnicus) | growth AUC [4] | growth AUC (Parabacteroides merdae)
CC1=C(c2ccccc2)C(=O)N(C(C)(C)c2cc(Cl)cc(Cl)c2)CO1 | 1.11 | 0.962 | 0.925 | 0.981 | 0.895 | 0.93 | 0.917 | 0.956 | 1.02 | 0.965 | 0.972 | 1.01 | 0.987 | 0.982 | 0.935 | 1.01 | 1.04 | 0.972 | 0.732 (active) | 0.811
CCNc1nc(NC(C)(C)C)[nH]c(=O)n1 | 1 | 0.937 | 0.98 | 1.01 | 1.17 | 0.969 | 0.983 | 1.03 | 0.951 | 0.95 | 0.988 | 1.02 | 0.987 | 1.03 | 0.99 | 0.899 | 1.04 | 0.948 | 1.01 | 0.994
Oc1ccc2nc(-c3cscn3)[nH]c2c1 | 0.877 | 1.07 | 0.955 | 0.997 | 0.98 | 0.985 | 0.982 | 1.01 | 0.988 | 1.01 | 0.994 | 0.988 | 0.974 | 1.01 | 0.975 | 0.869 | 0.997 | 1.01 | 1.02 | 0.958
COC(=O)C(C)Oc1ccc(Cl)cc1C (stereo not given) | 0.866 | 0.999 | 0.996 | 1 | 1.15 | 1 | 1 | 1 | 0.974 | 1.04 | 1.04 | 0.991 | 1 | 0.997 | 1.03 | 1.06 | 1.01 | 1.02 | 1.02 | 1.05
COc1ccc(Oc2ccc(NC(=O)N(C)C)cc2)cc1 | 0.887 | 1 | 0.958 | 0.98 | 0.951 | 0.982 | 0.948 | 0.957 | 0.99 | 1 | 0.992 | 0.977 | 0.996 | 0.851 | 0.906 | 1.11 | 1.01 | 0.974 | 0.989 | 0.943
CCNc1nc(Cl)nc(N(CC)CC)n1 | 1.06 | 0.995 | 1.01 | 0.986 | 1.01 | 0.977 | 0.951 | 1.02 | 1.02 | 1.03 | 1.02 | 1.02 | 0.971 | 1.04 | 1.11 | 0.925 | 0.997 | 1.04 | 1.07 | 1
Cc1ccc(Cl)cc1 | 0.981 | 0.982 | 1.03 | 1.04 | 0.936 | 1.01 | 1.01 | 0.993 | 1.04 | 1 | 1 | 1.01 | 1.05 | 0.962 | 1.1 | 1.06 | 0.997 | 0.964 | 0.984 | 0.99
CCCCCCC(C)OC(=O)C(C)Oc1ccc(Cl)cc1C (stereo not given) | 0.913 | 0.996 | 0.973 | 0.983 | 0.983 | 1 | 1.02 | 0.848 | 1.01 | 0.968 | 0.994 | 0.985 | 0.999 | 0.96 | 0.956 | 1 | 0.909 | 1.03 | 1.01 | 0.989
CC1(C)C(=O)Oc2ccc(OS(C)(=O)=O)cc21 | 1.03 | 1.05 | 0.993 | 1.02 | 1.06 | 0.988 | 0.986 | 0.988 | 0.99 | 0.997 | 0.992 | 0.984 | 1.01 | 1.03 | 1.1 | 0.983 | 0.965 | 0.993 | 1.01 | 0.979
CCCCCCC(C)OC(=O)COc1nc(F)c(Cl)c(N)c1Cl (stereo not given) | 0.94 | 0.885 | 0.874 | 1 | 0.699 | 0.97 | 0.874 | 0.848 | 0.952 | 0.928 | 0.928 | 1 | 1.01 | 0.875 | 0.935 | 0.967 | 0.942 | 1.04 | 0.919 | 0.891
Clc1ccc(CSc2ccc(Cl)cc2)cc1 | 0.977 | 1.02 | 0.99 | 0.956 | 0.969 | 1.03 | 0.998 | 1.02 | 1.04 | 0.984 | 1.03 | 1 | 0.989 | 1.05 | 1.07 | 0.98 | 1.02 | 1.07 | 1 | 0.979
O=C(O)CCCc1c[nH]c2ccccc12 | 1.13 | 1.01 | 1.01 | 0.776 | 0.994 | 0.971 | 0.979 | 1.01 | 1.01 | 0.954 | 1.01 | 0.955 | 0.962 | 1.07 | 0.971 | 0.832 | 0.884 | 0.989 | 0.922 | 0.984
COc1ccc(NC(=O)N(C)C)cc1Cl | 0.982 | 0.975 | 1 | 1.01 | 0.891 | 0.995 | 1.02 | 1.11 | 0.995 | 0.94 | 1.03 | 0.981 | 0.957 | 1.01 | 0.973 | 0.916 | 1.02 | 1.1 | 0.99 | 0.916
O=C1NC(=O)c2ccccc21 | 1.09 | 0.873 | 1.02 | 1 | 1.31 | 1 | 1.01 | 1.04 | 1.01 | 0.982 | 1.02 | 1.02 | 1.02 | 0.984 | 1.05 | 1.06 | 1.04 | 0.89 | 1.02 | 1.02
CCCCOCCOCCOCc1cc2c(cc1CCC)OCO2 | 0.968 | 0.968 | 0.983 | 1.01 | 1.01 | 0.96 | 0.948 | 1.03 | 1.03 | 0.98 | 1.06 | 1.03 | 1 | 0.84 | 0.992 | 1.03 | 1.01 | 1.07 | 0.529 (active) | 0.924
CC(C)NS(=O)(=O)NC(=O)c1cc(-n2c(=O)cc(C(F)(F)F)[nH]c2=O)c(F)cc1Cl | 1.11 | 1.04 | 1.01 | 1.01 | 0.984 | 0.991 | 1.02 | 0.993 | 1.02 | 0.994 | 0.998 | 1.02 | 1.03 | 1.01 | 1.03 | 0.974 | 0.991 | 0.977 | 1.05 | 0.983
